Bioassay records deposited in PubChem by Broad Institute.
HSF-1 act: increases HSF-1 driven luciferase reporter signal | NIH3T3-HGL HSF-1 luciferase reporter, MG132, 8 h; 100% = twice DMSO control signal | activation, % at 9 µM | 300,000 tested, 1.7% active;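 active = mean replicate activation of at least 50% with a set share of replicates each reaching 50%; inconclusive = only one of those two conditions met; inactive = mean below 50% and too few replicates reaching it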
HSF1 inhib: HSF1 inhibition. 300,000 tested, 0.77% active. activity change, negative = inhibition, % at 7.5 µM (by protocol). NIH3T3-HGL HSE-luciferase, MG132-induced, luminescence 8 h; hits give low values;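 active = more than half of replicate wells show activity change below -50%, luminescence cut by over half; inconclusive = some wells, but at most half, below -50%; inactive = no replicate well below -50%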;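 also: luciferase reports HSF-1 transcriptional activity via heat shock element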
Vif inh: blocks HIV Vif function; inhibition, % at 7.49 µM; 340,000 tested, 0.35% active; HEK293T cells, Vif self-association by quenched fluorescence, imaging, 24 h; in the data active = inhibition above about 50%, passing the limit was not always enough; inconclusive = no clear call, values can overlap the other calls; inactive = below about 31%
esBAF inh: blocks esBAF chromatin remodeling in mouse ES cells; Bmi1-luciferase knock-in reporter, 24 h; 100% = twice the neutral-well signal; reporter increase, % at 12.5 µM; 350,000 tested, 2% active; AID 602393; in the data active = activation above about 40%; inconclusive = no clear call, values can overlap the other calls;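 also: a rise in the Bmi1 reporter signal indicates esBAF inhibition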
Each line names hits and unclear results; the compound was inactive in the other large screens. Most compounds without a hit are left out; they make up all but 3.4% or so of the library.

C[C@@H]1CN([C@@H](C)CO)C(=O)c2cc(NC(=O)Cc3ccccc3)ccc2O[C@@H]1CN(C)C(=O)Nc1ccc2c(c1)OCO2	none (no result: HSF-1 act, HSF1 inhib, Vif inh)
CCN(CC)C(=O)c1ccc(COc2ccccc2Br)o1	esBAF inh 73.1
O=C(C[C@@H]1CC[C@H]2[C@@H](COC[C@H](O)CN2Cc2ccc3c(c2)OCO3)O1)N1CCOCC1	none (no result: HSF-1 act, HSF1 inhib, Vif inh)
O=c1ccccn1CCOc1ccc(Cl)cc1	none
Cc1cc(C)nc(SCc2nc3ccccc3n2C)n1	none
COc1ccc(S(=O)(=O)N(C)C[C@@H]2OCCCC[C@@H](C)Oc3ccc(NC(=O)C4CCCCC4)cc3C(=O)N([C@@H](C)CO)C[C@H]2C)cc1	none (no result: HSF-1 act, HSF1 inhib, Vif inh)
CCOc1ncccc1C(=O)Nc1ccc2c(c1)OCO2	none (no result: esBAF inh)
Cc1cc(C(=O)N(C)Cc2ccc(Br)cc2)no1	none
C[C@@H]1CN([C@@H](C)CO)C(=O)c2cc(C#Cc3ccncc3)cnc2O[C@H]1CN(C)CC1CCCC1	none (no result: HSF-1 act, HSF1 inhib, Vif inh)
COc1ccccc1N1C(=O)c2cccc3c(N(C)CCO)ccc(c23)C1=O	Vif inh 80
Cc1cccc(-c2nc3ccccc3c3nncn23)c1	none (no result: esBAF inh)
CCN(CC)C1Oc2cc3c(cc2C(c2cc(OC)c(OC)c(OC)c2)C1C)OCO3 (configuration not stated)	Vif inh 55 (no result: HSF-1 act, HSF1 inhib)
O=C(C[C@H]1CC[C@@H](NC(=O)C2CCC2)[C@H](CO)O1)NC1CCC1	none (no result: HSF-1 act, HSF1 inhib, Vif inh)
Cc1c(C(=O)NCc2cccnc2)sc2nc(-c3ccc(F)cc3)cn12	esBAF inh 66
COc1ccc2oc(C(=O)N3CCN(S(=O)(=O)c4c(C)c(C)cc(C)c4C)CC3)c(C)c2c1	esBAF inh 51 (no result: HSF-1 act, HSF1 inhib)
COC(=O)c1cc(NCc2c(F)cccc2Cl)ccc1N1CCOCC1	none
COCn1c(-c2ccc(OC)c(OC)c2)nc2ccccc21	esBAF inh 47.3
O=C(N/N=C/c1ccc(F)cc1)c1ccc(OCc2ccccc2)cc1	HSF1 inhib -75
CC(C)n1nnnc1SCC(=O)c1ccc2c(c1)OCCO2	esBAF inh 47 (no result: Vif inh)
CCCC(=O)Nc1ccc2c(c1)C(=O)N(C)C[C@@H](OC)[C@@H](C)CN(S(=O)(=O)c1cn(C)cn1)[C@H](C)CO2	none (no result: HSF-1 act, HSF1 inhib, Vif inh)
Cn1c(Cc2nc3ccccc3n2C)nc2ccccc21	none
CC1CCN(c2nc3ccc(C(=O)N4CCN(Cc5ccccc5)CC4)cc3s2)CC1	esBAF inh 94
c1ccc(-c2ccc(OCCCn3cncn3)cc2)cc1	esBAF inh 51 (no result: HSF-1 act, HSF1 inhib)
O=C1c2ccccc2C(=O)N1CCCOc1ccccc1	esBAF inh inconclusive
COc1cccc(-c2cnc3c(c2)C(=O)N([C@H](C)CO)C[C@H](C)[C@H](CN(C)C(=O)NC2CCCCC2)O3)c1	none (no result: HSF-1 act, HSF1 inhib, Vif inh)
Cc1ccc(-n2c(C)cc(C(=O)COC(=O)c3ccc[nH]c3=O)c2C)cc1C	none (no result: esBAF inh)
O=C1/C(=C/c2cccs2)CCC/C1=C\c1cccs1	esBAF inh 60
CCCC(=O)N1C[C@H]2[C@@H](c3ccccc31)[C@@H](CO)N2C(=O)Nc1ccccc1	none (no result: HSF-1 act, HSF1 inhib, Vif inh)
Cc1cc(C)c2c(CN3CCN(c4ccccc4)CC3)cc(=O)oc2c1	none (no result: HSF-1 act, HSF1 inhib, Vif inh)
Cc1ccc(OCCOc2cccc(Br)c2)c([N+](=O)[O-])n1	HSF-1 act 88 (no result: esBAF inh)
O=C(N/N=C(\c1ccccc1)c1cccnc1)c1cccc(F)c1	HSF-1 act 127
Cc1cc(C(=O)COC(=O)c2ccc(O)cc2)c(C)n1-c1ccccc1F	HSF1 inhib -63 (no result: esBAF inh)
C=C(C)CNC(=O)c1ccc2nc(Cc3ccc(OC)cc3)oc2c1	esBAF inh 66.4
Cc1ccc2cc3cc(C(=O)NC4CCCCC4)oc3nc2c1	esBAF inh 47
O=C(c1ccccc1)c1ccc(-c2ccc(O)cc2)cc1	esBAF inh 76
Cc1ccc(Oc2ccc(OCC(=O)NC3CCS(=O)(=O)C3)cc2)cc1 (configuration not stated)	HSF-1 act 53
Cc1cccc(CS(=O)(=O)c2ncc(Cl)c(C(=O)Nc3nnc(C(C)C)s3)n2)c1	HSF1 inhib -73.0
O=C1/C(=C/Nc2cccc([N+](=O)[O-])c2)CCc2ccccc21	HSF-1 act 73.4 (no result: esBAF inh)
